Screens from PubChem BioAssay.
This is a sample that favours compounds with a hit; in the whole collection about 1.3% have one here.
PREPL inh: inhibits the human prolyl oligopeptidase-like enzyme. 320,000 compounds, 0.68% hits. inhibition, % at 5.96 µM. recombinant PREPL, fluorescence polarization activity-based probe. AID 2751; in the data active = inhibition above about 43%;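 note: 0% = enzyme with DMSO and 100% = wells lacking enzyme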
LYPLA1 counter: LYPLA1 (human) inhibition in PME1 counter-screen. recombinant LYPLA1, FP-Rh probe fluorescence polarization. 320,000 compounds, 0.16% hits. O75608. inhibition, % at 5.9 µM;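 active = inhibition above the mean of all tested compounds plus 3 SD, set per campaign, cut at about 14% in these data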;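 note: inhibitors block serine hydrolase probe labeling of LYPLA1 so polarization falls; 0% = enzyme with DMSO and 100% = wells lacking LYPLA1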
PME-1 inh: blocks human protein phosphatase methylesterase 1 | Q9Y570 | recombinant PME-1, FP-Rh probe fluorescence polarization | inhibition, % at 5.9 µM | 320,000 compounds, 0.53% hits | AID 2130;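 active = inhibition above the campaign mean of all compounds plus 3 SD, cut at about 26% in these data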;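 note: competitive labeling of PME-1 active site by serine hydrolase directed probe; 0% = PME-1 with DMSO and 100% = wells lacking PME-1 enzyme; inhibitors block probe labeling so polarization falls and inhibition rises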
Target sequence (Q9Y570 whole entry, looked up): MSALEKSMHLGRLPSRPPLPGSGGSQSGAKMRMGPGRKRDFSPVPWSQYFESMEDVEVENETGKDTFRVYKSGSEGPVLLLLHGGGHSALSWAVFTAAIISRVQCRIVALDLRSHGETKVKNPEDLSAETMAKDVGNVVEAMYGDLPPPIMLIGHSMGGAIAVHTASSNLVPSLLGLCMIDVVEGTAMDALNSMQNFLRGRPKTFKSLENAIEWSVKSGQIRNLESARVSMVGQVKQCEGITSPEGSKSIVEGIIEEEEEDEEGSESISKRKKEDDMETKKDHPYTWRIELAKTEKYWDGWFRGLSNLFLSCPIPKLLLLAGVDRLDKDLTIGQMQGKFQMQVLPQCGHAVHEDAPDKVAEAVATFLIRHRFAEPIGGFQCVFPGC
Fam108B counter: Fam108B inhibition, counter-screen for RBBP9 inhibitors | recombinant Fam108B, FP-Rh probe fluorescence polarization | inhibition, % at 9.51 µM | 300,000 compounds, 0.33% hits | AID 1947;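 active = inhibition above the screen mean inhibition plus 3 SD, computed separately per campaign, cut at about 18% in these data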;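 note: inhibitors lower polarization as less probe binds the enzyme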
LYPLA2 counter: blocks human lysophospholipase 2, a PME1 counter-screen; recombinant LYPLA2, FP-Rh probe fluorescence polarization; AID 2177; inhibition, % at 5.9 µM; O95372; 320,000 compounds, 0.38% hits;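 active = inhibition above the screen-wide mean plus 3 SD, limit set per campaign, cut at about 26% in these data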;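 note: 0% = LYPLA2 with DMSO and 100% = wells lacking LYPLA2 enzyme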
Target sequence (O95372 whole entry, looked up): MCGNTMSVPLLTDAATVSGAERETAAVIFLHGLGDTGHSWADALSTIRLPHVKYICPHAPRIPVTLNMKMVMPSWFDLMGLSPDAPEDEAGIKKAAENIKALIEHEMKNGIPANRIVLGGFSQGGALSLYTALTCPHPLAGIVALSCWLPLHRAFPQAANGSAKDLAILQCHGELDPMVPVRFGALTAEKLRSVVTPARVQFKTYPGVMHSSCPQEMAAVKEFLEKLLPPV
Fam108b confirm: Fam108b (mouse) hydrolase inhibition, confirmation assay; shares compounds with Fam108B counter; recombinant Fam108b, FP-Rh probe fluorescence polarization; inhibition, % at 9.51 µM; 930 compounds, 44% hits; AID 1978;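 active = inhibition above a limit from the primary screen, the mean over all compounds plus 3 SD, cut at about 19% in these data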;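 note: 0% = median of active Fam108b wells and 100% = catalytically dead S170A mutant; inhibitors free the probe so polarization falls as inhibition rises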
Fam108b inh: inhibits mouse Fam108b in gel-based ABPP | shares compounds with Fam108B counter | recombinant Fam108b, fluorophosphonate probe | inhibition, % at 20 µM | 260 compounds, 44% hits; in the data active = inhibition above about 40%
* marks the source's active call; other numbers are inactive results; · = no result shown; ! = a repeat was not active.

SMILES	PREPL inh	LYPLA1 counter	PME-1 inh	Fam108B counter	LYPLA2 counter	others
CC(C)(C)c1ccc(C(=O)C2CCCN(C3CCC3)C2)cc1 (centres undefined)	4.2	1.1	4.0	-0.2	0.5
Cc1ccc(CN2C(=O)CN=C(c3ccccc3)c3ccccc32)cc1	13.0	-1.7	1.5	1.4	3.3
Cc1cccc(NP(=O)(Oc2ccccc2)Oc2ccccc2)c1C	-14.7	-1.2	2.5	0.0	-4.4
CN1CC(C(=O)c2cccc(C(F)(F)F)c2)C(c2ccc(Cl)cc2)C1 (centres undefined)	-28.3	-0.4	9.5	20.3*	5.7	Fam108b confirm=-12.3
COc1ccc(-n2c(/C=C/c3ccc(O)c(O)c3)nc3ccccc3c2=O)cc1	33.1	-13.4	34.4*	8.8	-12.7
O=P(CCl)(Nc1ccccc1)C(Cl)(Cl)Cl (centres undefined)	-0.3	2.4	29.9*	4.5	5.5
NP(=O)(Oc1ccc(Cl)cc1)Oc1ccc(Cl)cc1	-3.3	-5.1	71.4*	-1.0	-2.7
O=[N+]([O-])c1cc(-n2cnnn2)c(O)c([N+](=O)[O-])c1	1.7	0.5	0.9	1.3	-0.9
COc1ccc(OC)c(N2C(=O)CC(=O)NC2=O)c1	0.5	-0.5	-0.6	-0.9	8.4
COc1ccc(NC(=O)N2C[C@@H]3C[C@@H](C2)c2cccc(=O)n2C3)cc1	14.6	3.1	-2.5	1.2	5.5
C/C(=N\NC(=O)c1ccccc1O)c1c(O)n(C2CCCCC2)c(=O)[nH]c1=O	5.8	1.0	-13.0	19.4*	6.5	Fam108b confirm=21.0*
Brc1ccc(Oc2cc(Br)c(Br)cc2Br)c(Br)c1	15.4	-2.5	-9.4	·	-6.4
Cc1ccccc1NP(=O)(Oc1ccccc1F)Oc1ccccc1F	1.1	-4.3	38.9*	0.2	-1.8
CC(=O)c1ccc2c(c1)C1C(Cl)C(Sc3ccccc3[N+](=O)[O-])CC1C(c1ccccc1[N+](=O)[O-])N2 (centres undefined)	-18.9	-16.0	85.8*	0.8	-13.0
CC(=O)c1ccc(NC(=O)N2C[C@H]3C[C@@H](C2)c2cccc(=O)n2C3)cc1	1.2	6.7	5.9	-3.1	8.6
O=C1NCCN2CCCC12 (centres undefined)	2.6	0.8	-4.3	-2.0	30.4*
CCN(CC)S(=O)(=O)c1ccc(C)c(NCC(=O)Nc2ccc(C#N)c(Cl)c2)c1	-47.9	-17.1	-1.5	3.0	-17.6
O=c1[nH]c(O)c(/C=C2/C=CC(c3cc(Cl)ccc3Cl)=N2)c(=O)[nH]1	17.2	4.6	5.7	27.1*	5.2	Fam108b confirm=20.1*
OC(c1cccc(Cl)c1)(c1cccc(Cl)c1)C1CN2CCC1CC2 (centres undefined)	-5.7	1.2	7.3	-3.3	0.9
COc1ccc(-n2c(Cc3cccc([N+](=O)[O-])c3)nc3ccccc3c2=O)cc1	8.4	-0.7	2.8	0.3	1.0
C/C(=N\NC(=O)c1ccccc1O)c1c(O)n(Cc2ccccc2)c(=O)[nH]c1=O	7.2	-3.3	3.7	21.1*	6.6	Fam108b confirm=81.6*;Fam108b inh=0.0
COC(=O)C1=C(c2cccc(OCc3ccccc3)c2)C[C@@H]2CC[C@H]1N2C(=O)NCc1ccc(Cl)cc1	1.3	0.4	-5.9	·	1.1
CC1=Nc2ccccc2/C1=C/c1c(O)[nH]c(=O)[nH]c1=O	-10.2	-1.4	-5.4	-1.0	5.2
CN1/C(=C\C=C\C2=[N+](C)c3ccc4ccccc4c3C2(C)C)C(C)(C)c2ccccc21	-233.4	-121.1	178.6*	-224.8	-328.7
CCN(CC)S(=O)(=O)c1cc(NC(=O)C(C)N2CC=C(c3ccccc3)CC2)ccc1C (centres undefined)	14.8	-5.9	47.2*	-13.4	-13.1
SMILES	PREPL inh	LYPLA1 counter	PME-1 inh	Fam108B counter	LYPLA2 counter	others
O=C(CN1CC=C(c2ccccc2)CC1)NC(=O)NCc1ccco1	5.1	-0.3	-4.0	-1.8	-0.2
O=P(Nc1ccccc1)(Oc1ccccc1)Oc1ccccc1	10.7	-3.4	-2.4	-2.9	-1.5
CC[C@@H](CO)NC(=O)[C@@H]1C=C2c3cccc4c3c(cn4C)C[C@H]2N(C)C1	53.7*!	6.4	5.1	3.2	9.9
Cc1cc(Br)c(NC(=O)CN2CC=C(c3ccccc3)CC2)c(Br)c1	-8.0	-1.2	30.5*	0.0	-5.2
Cc1cccc(OP(N)(=O)Oc2cccc(C)c2)c1	2.7	1.0	8.1	0.8	4.4
CC(=O)c1ccc2c(c1)C1C(Cl)C(Sc3ccccc3[N+](=O)[O-])CC1C(c1ccccc1)N2 (centres undefined)	14.6	-22.4	70.1*	37.8*	-10.5	Fam108b confirm=-5.8
O=C1NC(=O)C(Sc2ccccc2[N+](=O)[O-])C(=O)N1	4.8	-3.7	0.6	6.8	2.4
CCOP(=O)(OCC)C(O)c1cccnc1 (centres undefined)	14.6	1.4	-6.8	3.5	2.6
COC(=O)C1=C(c2ccc(-c3ccccc3)c(F)c2)C[C@@H]2CC[C@H]1N2C(=O)N1CCOCC1	17.1	-1.2	9.4	·	-1.8
O=P(Oc1ccccc1)(Oc1ccccc1)C(O)c1ccc(Cl)cc1 (centres undefined)	2.5	1.1	47.4*	1.2	3.7
COc1ccc(OC)c(N2C(=O)NC(=O)/C(=C/c3ccc([N+](=O)[O-])s3)C2=O)c1	31.3	1.1	-0.4	46.2*	5.3	Fam108b confirm=8.3
COc1ccc(C(O)P(=O)(Oc2ccccc2)Oc2ccccc2)cc1 (centres undefined)	13.0	1.6	38.0*	2.9	-5.6
CC1Oc2cc3c(-c4c(O)cc(O)c5c(O)c6c(cc45)OC(C)C(C)C6=O)c(O)cc(O)c3c(O)c2C(=O)C1C (centres undefined)	85.4*	5.2	27.8*	40.6*	16.9	Fam108b confirm=37.2*;Fam108b inh=35.0
Cc1oc(-c2ccccc2)nc1CN1C(=O)CN=C(c2ccccc2)c2ccccc21	29.5	4.0	32.2*	1.5	-2.8
CN1/C(=C\C=Nc2ccccc2)C(C)(C)c2ccccc21	-53.6	-6.5	-17.9	-13.6	-17.8
O=C1NC(=S)N(c2ccc(F)cc2)C(=O)/C1=C/c1ccco1	17.3	-11.3	-17.3	51.7*	6.7
C/C=C1\NC(=O)[C@@H](NC(=O)[C@H](CCc2ccc(O)cc2)NC(=O)[C@H](C)NC(=O)[C@H](O)CO)[C@@H](C)OC(=O)[C@H](C(C)C)NC(=O)[C@H](Cc2ccc(O)cc2)N(C)C(=O)[C@H](Cc2ccccc2)N2C(=O)C(CC[C@H]2O)NC1=O (some centres undefined)	3.8	·	·	·	·
COC(=O)C1=C(c2cccc(OC)c2OC)C[C@@H]2CC[C@H]1N2C(=O)NC1CCCCC1	5.2	4.2	-4.5	-2.8	1.1
CC(C)OCCCNC(=O)c1c(N)n(Cc2cccs2)c2nc3ccccc3nc12	11.6	0.9	22.4	18.8*	12.0	Fam108b confirm=6.8
